HepG2 tox: counter-screen for TGF-b inhibitors: cytotoxicity in HepG2 cells; Potency, µM (highest dose often 46.1 µM), for inactives: at the top dose activity change, negative = cytotoxicity, most hits filed as cytotoxic; hit rate 0.76% among 410,000; HepG2 CAGA-GFP viability, ATP luminescence, 18 h; AID 588856
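CellTiter-Glo luminescence gave cytotoxicity after 18 hours at 37 degrees C. The cells were HepG2 CAGA-GFP in 1% FBS DMEM, stimulated with 500 pg/mL TGF-beta after compound addition. %Activity was normalised to no-cell wells (complete cell-killing) and DMSO (no toxicity), and curves were fitted and classified.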
DT40 TDP1 no CPT: qHTS for Inhibitors of human tyrosyl-DNA phosphodiesterase 1 (TDP1): qHTS in cells in absence of CPT; AID 686978, 2013; hit rate 15% among 420,000; Potency, µM (doses to about 46.2 µM), inactives show top-dose activity change, negative = growth inhibition, actives largely listed as inhibitors; DT40 Tdp1-/- hTDP1 cells, no CPT, ATP luminescence, 48 h; note: % is set by controls: 0 for no effect and ±100 for the full control effect; nearly all actives have a fitted effect of over 55% in size
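Growth kinetics read by CellTiter-Glo luminescence after ≥48 hr at 37 °C. Cells: DT40 Tdp1-/- stably carrying human TDP1, 400 per well, compound exposure in the absence of CPT (DMSO vehicle).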
HT1080 IDH1KD tx: HT-1080 IDH1 knockdown cell toxicity (counter line) | Potency, µM (series often up to 46.1 µM), for the others: at the top dose activity, negative = toxicity, usual class: cytotoxic | hit rate 2% among 360,000 | HT-1080 IDH1 knockdown viability, ATP luminescence, 48 h | AID 686971;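 note: 0% = DMSO wells and -100% = cell-free medium wells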
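Viability of IDH1-knockdown HT-1080 fibrosarcoma cells was assessed by CellTiter-Glo after 48 h at 37 °C with titrated compound; concentration-effect curves were classified by fit quality and response size.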
TGFb SMAD3 inh: blocks TGF-b signaling; HepG2 CAGA-GFP TGF-b/SMAD3 reporter, GFP fluorescence, 18 h; TGF-beta stimulated, 500 pg/mL final; Potency, µM (top dose mostly 46.1 µM), for the others: top-dose activity, negative = inhibition, usual class: inhibitors; hit rate 1.2% among 410,000; note: % is set by controls: 0 for no effect and ±100 for the full control effect; nearly all actives have a fitted effect of over 65% in size
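HEPG2 CAGA-GFP reporter cells (1000/well, DMEM with 1% FBS) received compounds, then recombinant TGF-beta at 500 pg/mL final for 18 hours at 37 degrees C. Per-cell GFP summed per well was normalised to unstimulated and stimulated DMSO controls before curve fitting.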
DT40 TDP1 CPT: growth inhibition of DT40 Tdp1-/-;hTDP1 cells with camptothecin (screen for TDP1 inhibitors); chicken DT40 Tdp1-/-;hTDP1 cells + 20 nM CPT, ATP luminescence, 48 h; Potency, µM (series often up to 46.2 µM), inactives show top-dose activity change, negative = growth inhibition, most hits filed as inhibitors; hit rate 12% among 420,000; note: % is set by controls: 0 for no effect and ±100 for the full control effect; nearly all actives have a fitted effect of over 55% in size
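Chicken DT40 Tdp1-/- cells complemented with human TDP1, 400 cells/well, exposed to compounds plus 20 nM camptothecin for at least 48 h at 37 C; viability read as ATP content by CellTiter-Glo luminescence.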
HT1080NT lethal: kills 2HG-producing HT-1080-NT fibrosarcoma cells | HT-1080-NT fibrosarcoma viability, CellTiter-Glo ATP luminescence, 48 h | hit rate 1.6% among 360,000 | Potency, µM (series often up to 46.1 µM), inactives show at the highest dose activity, negative = less viability, most hits filed as cytotoxic | AID 686970;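 note: NT is the 2HG producing partner of a matched IDH1 knockdown line; 0% = DMSO-treated cells and -100% = media-only wells without cells; nearly all actives have a fitted effect of over 55% in size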
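Compounds were tested in concentration-response format on HT-1080-NT cells for 48 hours at 37 degrees C. Cell viability came from CellTiter-Glo luminescence; curves were classified by r2, response magnitude and activity.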
* hit, by the source's call; ? = inconclusive; nt = not tested or not shown; [ ] = dose if it differs, or a comment. A selection: hits, their analogues and other compounds. The true share with any hit is near 17%. Calls come from the whole dose curve; as a rule, active = well fitted curve in the direction sought with a large enough effect; inconclusive = small, poorly fitted or top-dose-only effect, or another doubt; inactive = no such curve, though single readings can be large; an effect the other way counts as inactive or inconclusive. Potency is the fitted concentration of half-maximal effect.

SMILES	HepG2 tox	DT40 TDP1 no CPT	HT1080 IDH1KD tx	TGFb SMAD3 inh	DT40 TDP1 CPT	HT1080NT lethal
Cc1cccc(N2CCN(C(=O)c3cc4cc(F)ccc4[nH]3)CC2)c1C	-31%	?	-2%	?	?	-11%
CN(C)S(=O)(=O)N1CCC(Oc2cccc(C(=O)NCCC3=CCCCC3)c2)CC1	-27%	?	-22%	?	16µM*	-24%
C=CCN1C(c2cccc(C(F)(F)F)c2)=CS/C1=C(/C#N)c1nnc(N2CCOCC2)n1-c1ccccc1	-27%	12µM*	-4%	?	12µM*	3%
Cc1cc(NC(=O)CCC(=O)N(c2ccccc2)C(C(=O)NCC2CCCO2)c2cccnc2)no1 (stereo not drawn)	-6%	-7%	3%	-1%	2%	14%
Cc1ccc(OCC(=O)N2CCN(C(=O)Cc3ccccc3)CC2)cc1	1%	-14%	-1%	5%	-9%	-4%
Cc1ccc(CCNC(=O)c2cc3c(-c4ccccc4F)nn(C)c3s2)cc1	-20%	?	nt	-9%	-25%	nt
Cc1ccccc1-c1noc(N)c1C#N	3%	?	10µM*	-13%	26µM*	?
O=C(NN=Cc1ccc(Cl)cc1Cl)C1CC1	-5%	-23%	?	-14%	0%	17%
Cc1csc(SCc2nnc(-c3ccccc3Br)o2)n1	-18%	-20%	2%	-7%	-26%	-6%
Cc1cccc(OC(=O)c2cc(-c3ccc4c(c3)OCCO4)on2)c1	-13%	-16%	nt	-16%	-15%	nt
O=C(NNC(=S)NC1CCCCC1)c1cccs1	18%	5%	4%	-11%	2%	6%
O=C(c1cc2ccccc2o1)N1CCN(S(=O)(=O)c2ccccc2)CC1	2%	-21%	-2%	?	12µM*	1%
Cc1ccc(-c2nn(C)c(=O)c3ccccc23)cc1S(=O)(=O)N1CCOCC1	0%	?	-1%	-8%	11µM*	2%
CCC(=O)N(C)C[C@H]1Oc2cc(-c3ccccc3F)ccc2S(=O)(=O)N([C@H](C)CO)C[C@H]1C	-32%	?	2%	-13%	?	2%
CCOC(=O)c1cc(C)n(Cc2ccc(OCC)c(OC)c2)c1C	-33%	?	-26%	-4%	11µM*	-5%
CCc1ccc(C(O)c2ncc(-c3cccc4ccccc34)[nH]2)cc1 (stereo not drawn)	-47%	16µM*	?	?	?	?
O=C(O)CC/C=C\CC[C@H]1[C@@H](N2CCCCC2)[C@@H](O)C[C@@H]1OCc1ccc(-c2ccccc2)cc1	nt	-2%	nt	nt	-1%	nt
O=C(N/N=C/c1cc2ccccc2nc1Cl)[C@H]1C[C@@H]1c1ccccc1	18%	16µM*	-3%	-12%	21µM*	0%
CCC(C)(C)C1CCc2nc3ccccc3c(C(=O)OC(C)C(=O)Nc3c(C)n(C)n(-c4ccccc4)c3=O)c2C1 (stereo not drawn)	-9%	?	-25%	-23%	23µM*	-25%
COc1ccc(OC)c(Nc2nc(-c3sc(N)nc3C)cs2)c1	-6%	26µM*	-7%	0%	?	?
Clc1ccc(-c2nc3c4ccccc4ccn3c2CC2CCCCC2)cc1	nt	-27%	7%	nt	-23%	2%
CN(C)CCN1C(=O)C(=O)/C(=C(/O)c2ccc(S(=O)(=O)N3CCOCC3)cc2)C1c1ccc(F)cc1 (stereo not drawn)	13µM*	-1%	9%	-4%	14%	8%
CCCCn1c(SCc2nc3ccccc3s2)nc2ccccc2c1=O	0%	8.2µM*	5%	-7%	21µM*	4%
CC(=O)C(Cc1ccccc1)NC(=O)COC(=O)c1ccc(-n2cnnn2)cc1 (stereo not drawn)	-1%	-5%	17%	10%	3%	5%
Cc1ccc2c(c1Br)/C(=N/N1C(=O)c3ccccc3C1=O)C(=O)N2	-19%	23µM*	12%	?	21µM*	11%
SMILES	HepG2 tox	DT40 TDP1 no CPT	HT1080 IDH1KD tx	TGFb SMAD3 inh	DT40 TDP1 CPT	HT1080NT lethal
CCOc1ccc(C2=NC(c3ccc(OC)cc3)=Nc3ccc(Cl)cc3N2)cc1	-8%	21µM*	nt	-2%	?	nt
Cc1ccc(NC(=O)CCS(=O)(=O)c2ccc(Br)s2)cc1	-9%	?	-10%	-14%	-21%	-7%
Cc1ccc(CC(=O)NCc2ccc(Cl)cc2)cc1	-20%	3.7µM*	9.2µM*	-17%	4.6µM*	21µM*
COc1ccc(CCNC(=O)c2ccc3c(c2)N(Cc2ccccc2C)C(=O)c2ccccc2S3)cc1OC	-26%	3.7µM*	nt	-11%	3.3µM*	nt
COc1ccccc1CNC(=O)c1cccn1-c1nnc(N2CCCC2)s1	8%	?	nt	0%	?	nt
c1coc(CNc2nc3sc4c(c3c3ncnn23)CCCC4)c1	-13%	12µM*	-4%	?	?	1%
Cc1ccc(CNC(=O)Cc2coc3cc(C)cc(C)c23)cc1	-12%	?	nt	-11%	-3%	nt
COc1ccc(CCNc2nc(N3CCCCC3)nc(N3CCCCC3)n2)cc1OC	-19%	23µM*	?	?	?	?
CCOc1ccccc1Nc1nc2ccccc2nc1NS(=O)(=O)c1ccc(Cl)cc1	-45%	5.2µM*	nt	-14%	?	nt
O=[N+]([O-])c1ccc(-c2c[nH]c(=S)[nH]2)cc1	4%	?	5%	-6%	16µM*	0%
COc1cc(NC(=O)c2cccs2)c(OC)cc1NC(=O)Nc1ccc(F)cc1	1%	23µM*	?	-22%	?	6%
CCOC(=O)C(c1ccccc1)C(Nc1ccc(F)cc1)c1ccccn1 (stereo not drawn)	1%	18µM*	-15%	-22%	?	-6%
COc1ccccc1CCc1nnc(CCC(=O)NCC[C@@H]2C[C@@H]3C=C[C@H]2C3)o1	-10%	18µM*	9%	-10%	15µM*	0%
COc1cc(C(=O)N(Cc2cc3ccc(C)cc3nc2N(C)C)C2CC2)cc(OC)c1OC	nt	?	nt	nt	15%[9.04 µM]	nt
